PNC assembly inh = perinucleolar compartment assembly inhibition; PC3M PTB-GFP, PNC prevalence imaging, 16 h; hits give low values; activity change (PNC), negative = inhibition, % at 10 µM; 3.1% of 140,000 active; AID 2417;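 active means readout at or below -70, meaning at least 70% loss of cells showing the perinucleolar compartment, a nuclear body marking cancer cells; inconclusive means readout between -30 and a set limit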;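 further: plate controls were DMSO wells for no effect and camptothecin positive control wells for full effect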
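PC3M cells stably expressing PTB-GFP, 750–1000 cells/well, treated 16 h at 37 °C with compound (23 nl of library stock), in duplicate. After paraformaldehyde fixation and Hoechst stain, imaged at 20x; PNC prevalence scored by image analysis.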
IMPase inh = cell-permeable inhibitors of inositol monophosphatase (IMPase); inhibition (IP1 accumulation), % at 46.1 µM; CHO-M1 cells, IP1 accumulation, HTRF TR-FRET ratio; P97697; 120,000 tested, under 10 active; active means well fitted curve in the direction sought with a large enough effect in the signal ratio, not every such curve was filed as active; inconclusive means small, poorly fitted or top-dose-only effect, or a change in a side signal; inactive means no such curve, though single readings can be large or run the other way; the % refers to the signal ratio;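 further: cells stimulated with carbachol in lithium chloride buffer; plate controls were DMSO basal wells for no effect and reference inhibitor wells for full effect; higher means more IMPase inhibition seen as more IP1 and lower FRET ratio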
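The IP-One HTRF competitive assay in carbachol-stimulated CHO-M1 cells quantifies cellular IP1. Compounds spanned up to 46 uM final, and activity is expressed as AC50 from concentration-response fits of the ratio and donor data.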
ALDH1A1 inh = inhibitors of human aldehyde dehydrogenase 1A1. 7.3% of 220,000 active. AID 1030. Purified ALDH1A1, NADH fluorescence, propionaldehyde substrate. P00352. Potency, µM (top dose mostly 75.3 µM), for inactives: top-dose activity, negative = inhibition, actives largely listed as inhibitors;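 further: potency means the concentration at half of the fitted maximal effect; plate controls were no enzyme wells and a reference inhibitor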
Target sequence (P00352 whole entry, looked up): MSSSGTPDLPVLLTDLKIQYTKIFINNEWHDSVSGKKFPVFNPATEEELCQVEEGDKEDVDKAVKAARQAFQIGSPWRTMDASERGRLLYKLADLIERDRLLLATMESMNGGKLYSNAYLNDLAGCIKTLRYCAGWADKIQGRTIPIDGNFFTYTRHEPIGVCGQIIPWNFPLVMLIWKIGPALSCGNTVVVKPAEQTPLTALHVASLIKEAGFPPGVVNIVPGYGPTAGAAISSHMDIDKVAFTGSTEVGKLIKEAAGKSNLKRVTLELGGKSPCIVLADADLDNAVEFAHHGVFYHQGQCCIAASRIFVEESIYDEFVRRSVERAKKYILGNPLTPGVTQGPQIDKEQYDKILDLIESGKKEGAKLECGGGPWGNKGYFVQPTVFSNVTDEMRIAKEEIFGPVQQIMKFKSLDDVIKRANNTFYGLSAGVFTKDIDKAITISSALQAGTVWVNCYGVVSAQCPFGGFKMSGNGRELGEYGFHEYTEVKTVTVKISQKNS
Lamin A splicing = changes lamin A minigene splicing in HeLa cells | Potency, µM (titrated, usually from 46.1 µM), for the others: top-dose ratio change, negative = inhibition, usual class: inhibitors | HeLa LMNA splicing GFP/RFP minigene ratio, 48 h | 0.01% of 200,000 active; active means well fitted inhibition curve with a large enough effect in the signal ratio, with a control signal flat, not every such curve was filed as active; inconclusive means small, poorly fitted or top-dose-only effect, or effect the other way, or a change in a side signal; the % refers to the signal ratio; further: potency means the concentration at half of the fitted maximal effect
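Read-out is the ratio of GFP to DsRed2 object intensity, acquired by 488 nm laser-scanning cytometry on HeLa lamin A-EGFP minigene reporter cells. Compound incubation 48 hrs at 37 °C in Opti-MEM with 2% FBS; DMSO 0.5% final.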
KinaseGlo FLuc = counter-screen: inhibitors of Kinase-Glo firefly luciferase. Kinase-Glo luciferase, ATP luminescence, 8 min. Potency, µM (top dose mostly 38.3 µM), inactives show top-dose activity change, negative = inhibition, most hits filed as inhibitors. 0.28% of 200,000 active. AID 1379; active means well fitted inhibition curve with a large enough effect; inconclusive means small, poorly fitted or top-dose-only effect; further: potency means the concentration at half of the fitted maximal effect; nearly all actives have a fitted effect of over 60% in size
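Inhibition of Kinase-Glo luciferase light generation was assessed at 10 uM ATP in pH 7.2 imidazole buffer, with luminescence measured after eight minutes at ambient temperature.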
HPGD block = blocks human HPGD enzyme activity; P15428; purified HPGD, NADH fluorescence kinetic, PGE2 substrate; Potency, µM, without a hit: at the highest dose activity change, negative = inhibition, actives largely listed as inhibitors; 4.3% of 150,000 active; AID 894; further: potency means the concentration at half of the fitted maximal effect
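NADH formation kinetics: reaction with 30 uM PGE2 and 1 mM NAD+ (final), 20 nM enzyme, Tris-HCl pH 8 with Tween 20, after 15 min compound preincubation at room temperature. Fluorescence change, last versus first of five reads.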
Active calls of the source: *; [ ] = remark or other dose. This is a sample that favours compounds with a hit; in the whole collection about 10% have one here. Unless noted, the call rests on the fitted dose curve; in most records, active means well fitted inhibition curve with a large enough effect (not every such curve was filed as active); inconclusive means small, poorly fitted or top-dose-only effect, or another doubt; inactive means no such curve, though single readings can be large or run the other way. Unless noted, on the % scale 0 is the no-effect control and ±100 the full control effect.

`COc1ccc(/C=C/C(=O)c2ccc(O)cc2O)cc1OC` gave ALDH1A1 inh inconclusive, KinaseGlo FLuc -3% and HPGD block 14µM*.
Screening COc1cccc(NC(=S)N2CCn3cccc3C2c2cccnc2)c1 (stereo not given) returned ALDH1A1 inh 14µM*, Lamin A splicing -19%[46 µM] and KinaseGlo FLuc 3%.
Screening CN(C)CCNC(=O)c1sc2cccc(F)c2c1Cl returned ALDH1A1 inh 14µM*, Lamin A splicing inconclusive and KinaseGlo FLuc 0%.
For COc1cc(C2c3c(oc4ccc(F)cc4c3=O)C(=O)N2Cc2ccc3c(c2)OCO3)ccc1O (stereo not given) the results were IMPase inh -5.
CC(=O)OC[C@@H]1O[C@H](CCO/N=C\[C@@H](C)[C@H](OCc2ccccc2)C(C)C)C=C[C@@H]1OC(C)=O was read as ALDH1A1 inh 8%[13.5 µM].
`Cc1nc2cccnc2n1C1CCN(C(=O)Nc2ccc(Cl)cc2)CC1` gave Lamin A splicing 4%[46 µM].
CN(C)C(=O)CN(c1ccc2c(c1)OCO2)S(C)(=O)=O was read as PNC assembly inh -106*, IMPase inh 2, ALDH1A1 inh 9%, Lamin A splicing 22%, KinaseGlo FLuc -1% and HPGD block -6%.
[O-]/[N+](=C/c1ccc(F)cc1)c1ccc(Cl)cc1 was read as PNC assembly inh -27, IMPase inh 0, ALDH1A1 inh 6.3µM*, Lamin A splicing -3%, KinaseGlo FLuc -4% and HPGD block -15%.
COc1ccc(S(=O)(=O)Nc2ccc(S(=O)(=O)N3CCCC3)cc2)cc1 was read as PNC assembly inh 39, IMPase inh 9, ALDH1A1 inh 0.089µM*, Lamin A splicing -4%, KinaseGlo FLuc 8% and HPGD block -5%.
`C=Cc1ccc(CN2C(=O)N(c3ccc(C)c(C)c3)S(=O)(=O)c3ccccc32)cc1` gave Lamin A splicing -8%[46 µM].
`N#CCCN1CCN(C(=S)c2ccc(-c3ccc(Cl)cc3)o2)CC1` gave PNC assembly inh inconclusive, IMPase inh 4, ALDH1A1 inh 4.5µM*, Lamin A splicing inconclusive, KinaseGlo FLuc -2% and HPGD block 20µM*.
Screening Clc1ccc(Cn2ncc3c(NCc4ccco4)ncnc32)c(Cl)c1 returned PNC assembly inh 40, IMPase inh 19, ALDH1A1 inh inconclusive, Lamin A splicing -28%, KinaseGlo FLuc 2% and HPGD block 28µM*.
`CCCN1CN(Cc2ccccc2)CC2=C1CC(C)(C)CC2=O` gave PNC assembly inh -25, IMPase inh 15, ALDH1A1 inh 7.9µM*, Lamin A splicing 7%, KinaseGlo FLuc -4% and HPGD block -19%.
CCOC(=O)c1c(Nc2ccc(C)cc2)nnc(-c2ccccc2)c1-c1ccccc1 was read as IMPase inh -1.
`Cn1cnc(S(=O)(=O)N2CCC(C(=O)NCc3ccccc3Cl)CC2)c1` gave Lamin A splicing 15%[46 µM].
`CCc1ccccc1NC(=O)CSc1nc(-c2ccccc2)nn1C(=O)c1cccc([N+](=O)[O-])c1` gave PNC assembly inh 76, IMPase inh 4, ALDH1A1 inh -3%, Lamin A splicing 8%, KinaseGlo FLuc 0% and HPGD block 13µM*.
Cn1c(=O)n(C)c2cc(NS(=O)(=O)c3ccc(Br)s3)ccc21 was read as ALDH1A1 inh 7%, Lamin A splicing -6%[46 µM] and KinaseGlo FLuc 1%.
